About 27,000 (9.3%) of roughly 290,000 compounds were called active. The sample holds actives, similar compounds and a random draw of the others, so the mix is not that of the screen. A number with no mark means an inactive call. Rule as the data show it: active = inhibition mostly above about 28% (no sharp cut-off); inactive = mostly below about 43%.
Experiment: A qHTS for Small Molecule Inhibitors of Shiga Toxin; as to inhibition: 0% is about no effect
Conditions: Vero cells, Shiga toxin protein synthesis inhibition reporter; at 38.7 µM, hits give high values
In the case of `O=C(Oc1ccc(C(=S)N2CCOCC2)cc1)c1ccc(F)cc1`, the inhibition is reported as -4.36%. Compound `O=C(CSc1nc(C2CC2)nc2ccccc12)Nc1cccc(O)c1` has an inhibition of -5.2%. With `O=C(Nc1ccccc1)c1ccco1` the inhibition was 19.7%. With `COc1cc2c(cc1OC)C(C)N(S(=O)(=O)c1cnc(Cl)c(Cl)c1)CC2` (configuration not stated) the inhibition was -3.13%. Compound `NS(=O)(=O)c1ccc(NC(=S)NC(=O)c2cccnc2)cc1` has an inhibition of -16%. In the case of `CC(C)(C)NC(=O)CN(Cc1cccs1)C(=O)CNS(=O)(=O)c1ccccc1`, the inhibition is reported as 41.4%. With `COc1ccc2c3c(c(=O)oc2c1)C1O[C@](CCCCN2C(=O)c4ccccc4C2=O)(Cc2c1ccc1ccccc21)O3` the inhibition was “inactive”. Compound `O=C(c1cccs1)N(Cc1cc2ccccc2[nH]c1=O)CC1CCCO1` (configuration not stated) has an inhibition of -16%. `CSc1nsc(SCC(=O)Nc2cc(C(=O)O)ccc2C)n1` showed an inhibition of -7.57%. With `COC(=O)c1ccc(CSc2nncn2C)cc1` the inhibition was 177% (active). For `CSc1ccccc1NC(=O)c1ccc2c(c1)CCN2S(C)(=O)=O`, the inhibition was 38.2% (active). Work on `CCCCC(=O)Nc1ccccc1N1CCN(c2ccc(F)cc2)CC1` yielded an inhibition of -8.03%. With `CC(C)CC(=O)NC(=S)NCc1ccccc1` the inhibition was -1.98%. For `Cc1noc(C)c1CCC(=O)N1CCCC(CO)(Cc2ccccc2)C1` (configuration not stated), the inhibition was 98.7% (active). Work on `Cc1ccc(CNCc2ccc3c(c2)OCO3)c(C)c1` yielded an inhibition of -7.85%. Work on `FC(F)(F)c1nnc2ccc(N3CCN(c4ccccc4)CC3)nn12` yielded an inhibition of -8.76%. `CCC1Oc2ccccc2N(CC(=O)NCCCN2CCN(CC)CC2)C1=O` (configuration not stated) gave an inhibition of -4.33%. Compound `S=c1[nH]nc(-c2cccnc2)n1/N=C/C(Cl)=C\c1ccccc1` has an inhibition of 48.2%. Work on `N/C(Cc1ccc([N+](=O)[O-])cc1)=N\OC(=O)COc1ccc2ccccc2c1` yielded an inhibition of 12.2%. Compound `COCC(C)NC(=O)c1ccc(Cl)c(Cl)c1` (configuration not stated) has an inhibition of -2.73%. `Cc1ccc(Nc2nnc(SCC(=O)c3cc4ccccc4o3)s2)cc1C` showed an inhibition of 19.8%. `COc1ccc(OC)c(C(=O)c2coc3ccc(OC)cc23)c1` gave an inhibition of -7.11%. Compound `CC(C)Oc1ccc(C(CC(=O)N2CCOCC2)C(C)C)cc1` (configuration not stated) has an inhibition of 5.33%. For `CNC(=O)c1ccc(NC(=O)c2cccc(C(F)(F)F)c2)cc1`, the inhibition was -2.63%. Compound `Cc1cccc(OCC(O)CN2CCN(S(=O)(=O)c3ccc(C)cc3C)CC2)c1` (configuration not stated) has an inhibition of -2.77%. With `O=C(NC(=S)Nc1ccccc1N1CCCCC1)c1ccc(F)cc1` the inhibition was -27.2%. For `CCOC(=O)N1CCN(C(=O)c2cn(C)c3ccc(S(=O)(=O)N(CC)CC)cc3c2=O)CC1`, the inhibition was 2.57%. In the case of `CCc1ccc(NC2Nc3cc(C)nn3S2)cc1` (configuration not stated), the inhibition is reported as 52% (active). For `O=C1Nc2ccccc2C12Nc1ccccc1S2` (configuration not stated), the inhibition was 103% (active). In the case of `COc1ccc(/C=C/C(=O)Nc2cccnc2)cc1OC`, the inhibition is reported as 51.8% (active). `CC(C)C(=O)Nc1c(O)c2ccccc2[nH]c1=O` showed an inhibition of 23.1%. With `C/C(=N\OCC(=O)Nc1ccc(Br)cc1)c1cccs1` the inhibition was 40.3%. `COc1ccccc1NC(=O)N1CCCC1C(=O)NCc1cccs1` (configuration not stated) gave an inhibition of -1.36%. Compound `CCCn1c(CCNc2nc(-c3ccc(OC)cc3)cs2)nc2ccccc21` has an inhibition of 20.9%. In the case of `O=C1c2ccccc2NC(c2ccc(-c3cccc(Cl)c3)o2)N1O` (configuration not stated), the inhibition is reported as 58.1% (active). `O=C(N=C1SC2CS(=O)(=O)CC2N1c1cc(Cl)ccc1Cl)C1CC1` (configuration not stated) showed an inhibition of -4.57%. With `COc1ccc(/C=C/C(=O)c2ccc(OC)cc2O)cc1` the inhibition was 42.2% (active). With `CCOc1ccc2[nH]c3nc(SCC(=O)NC4CCCC4)nnc3c2c1` the inhibition was -5.52%. In the case of `CNc1nc(-c2ccccc2)cc(-c2ccccc2)n1`, the inhibition is reported as 1.28%. `CCCCNC(=O)c1cn(CC)c2cc(N3CCN(C(=O)c4ccco4)CC3)c(F)cc2c1=O` showed an inhibition of -7.36%. In the case of `CCN(CC(=O)N1CCCC1)S(=O)(=O)c1ccc(F)cc1`, the inhibition is reported as -4.28%. Work on `COC(=O)c1ccc(C(=O)NC2CC(C)(C)Cc3c2cnn3-c2ccc(F)cc2)nc1` (configuration not stated) yielded an inhibition of 19.8%. Compound `CC1CCCCN1CCCNc1ccc(C(CC(N)=O)NC(=O)c2ccccc2)cc1[N+](=O)[O-]` (configuration not stated) has an inhibition of -3.52%. For `C/C(=N\Nc1nc2ccccc2[nH]1)c1cccs1`, the inhibition was 97.5% (active). Compound `CCOC(=O)CSc1nnc(NC(=O)c2cccc(S(=O)(=O)N3CCCC3)c2)s1` has an inhibition of -15%. Compound `Cc1ccc(C(=O)N2CCCCCC2)cc1Br` has an inhibition of 20.5%. With `CSc1nc(O)c(Cc2ccccc2)c(=O)[nH]1` the inhibition was 13.7%. In the case of `Cc1oc2c(C)c3oc(=O)c(CC(=O)N[C@@H](CC(C)C)C(=O)N[C@@H](Cc4ccccc4)C(=O)O)c(C)c3cc2c1C`, the inhibition is reported as -6.95%. Work on `COc1ccc(N2CCN(C(=O)CNC(=O)c3ccc(Br)o3)CC2)cc1` yielded an inhibition of -11.6%. For `COc1cccc(OC)c1OCCN1CCN(C(=O)c2ccco2)CC1`, the inhibition was -15.7%. With `CCOC(=O)C(C)n1cnc2scc(-c3ccc(C)c(C)c3)c2c1=O` (configuration not stated) the inhibition was 2.19%. Compound `CC(NS(=O)(=O)c1ccc(Cl)cc1)C(=O)Nc1ccc2c(c1)OCCO2` (configuration not stated) has an inhibition of -5.73%. Compound `COc1ccccc1NC(=O)C1=C(C)NC(=O)NC1c1ccc(C)s1` (configuration not stated) has an inhibition of 1.28%. In the case of `O=C(c1ccc[nH]c1=S)N1CCN(S(=O)(=O)c2ccc(Br)cc2Cl)CC1`, the inhibition is reported as -6.76%. `CS(=O)(=O)N1CCN(C(=O)Cc2ccccc2)CC1` gave an inhibition of 8.45%. In the case of `CCSc1nsc(NC(=O)Nc2cccc(C(C)=O)c2)n1`, the inhibition is reported as 41.5% (active). With `CCc1ccc(NC(=O)N2CCc3ccccc3C2)cc1` the inhibition was 120% (active). Work on `CC(=O)N(Cc1cc(=O)[nH]c2ccccc12)c1ccc(C)cc1C` yielded an inhibition of -8.12%. `CCN(CC)Cc1c(C(=O)N/N=C/c2cccc(OCc3ccc(F)cc3)c2)nnn1-c1nonc1N` gave an inhibition of -1.06%. For `CCOc1ccc(N(C)Cc2cc(=O)oc3ccc(OC)cc23)cc1`, the inhibition was -26.5%. In the case of `COc1ccc(/C=C2\SC(=S)N(CC(=O)NNC(=O)c3ccncc3)C2=O)cc1`, the inhibition is reported as 30.3%. For `O=C(Nc1ccc2oc(-c3ccccc3F)nc2c1)c1ccco1`, the inhibition was 85.3% (active). With `CN(C)CCNc1ccc(-c2n[nH]c(=O)c3ccccc23)cc1[N+](=O)[O-]` the inhibition was -10.6%. In the case of `Cc1cnc(C(=O)Oc2cccc(Cl)c2Cl)cn1`, the inhibition is reported as -6.08%. Work on `O=C(CNC(=O)Cc1ccccc1)N=Nc1c(O)[nH]c2ccc(Br)cc12` yielded an inhibition of 3.9%. Work on `CN(CC(=O)NCCN1CCOCC1)S(=O)(=O)c1ccc(F)cc1` yielded an inhibition of -3.65%. With `Cc1ccccc1NC(=O)c1cc(S(=O)(=O)Nc2cccc(C(=O)O)c2)ccc1Cl` the inhibition was 24.3%. Compound `COc1ccc2[nH]cc(/C=C(/C#N)S(=O)(=O)c3ccccc3)c2c1` has an inhibition of -6.23%. Work on `Cc1ccc(C(=O)NCCNC(=O)c2ccccc2)cc1` yielded an inhibition of -8.28%. In the case of `O=C(N/N=C/c1ccccn1)c1cccnc1`, the inhibition is reported as 39.2% (active). Compound `Cc1nc(Nc2ccccc2F)c2nnn(Cc3ccccc3Cl)c2n1` has an inhibition of -8.68%. For `CS(=O)(=O)N1CCCC(C(=O)Nc2ccccc2C(F)(F)F)C1` (configuration not stated), the inhibition was -10%. For `C=CCN(C(=O)Nc1ccc2oc(C)nc2c1)c1ccccc1`, the inhibition was 117% (active). For `Cc1ccc(C)c(N2C(=O)CS/C2=N\NC(=O)c2ccccc2Cl)c1`, the inhibition was -31.2%. With `CCn1cc(/C=C(\NC(=O)c2ccc(C)cc2)C(=O)NCCN2CCOCC2)c2ccccc21` the inhibition was 1.24%. Compound `CCn1c2ccccc2c2cc(NC(=O)CNC)ccc21` has an inhibition of -4.7%. Compound `COc1ccccc1CNS(=O)(=O)c1ccc2c(c1)NC(=O)CS2` has an inhibition of 17.1%. In the case of `CCCC(=O)N1c2ccc(-c3csc(N)n3)cc2CC1C` (configuration not stated), the inhibition is reported as 71.3% (active). `CC1CCCCN1C(=S)NCc1ccccc1` (configuration not stated) gave an inhibition of -6.29%. Work on `Cc1onc(-c2ccccc2)c1C(=O)N1CCN(S(=O)(=O)c2ccccc2C(F)(F)F)CC1` yielded an inhibition of 61.7%. Work on `Cc1cc(C)n(CCNS(=O)(=O)c2ccc(Cl)cc2)n1` yielded an inhibition of -3.35%. With `O=C1CCN(CCc2ccccc2)CCN1CCOc1ccccc1` the inhibition was 7.81%. With `COc1ccc(CSc2nnnn2-c2ccc(C(=O)O)cc2)cc1` the inhibition was -2.72%. `O=C(CN1CCN(C(=O)C2CCCO2)CC1)Nc1c(Cl)cccc1Cl` (configuration not stated) gave an inhibition of -6.84%. With `Nc1ccc(-c2nnc(-c3ccc(-c4ccccc4)cc3)o2)cc1` the inhibition was 63.4% (active). `Cc1c(NC(=O)c2cccnc2)c(=O)n(-c2ccccc2)n1C` showed an inhibition of 12.2%. Work on `CC(C)=CCN1CCN(CCCc2ccccc2)CC1CCO` (configuration not stated) yielded an inhibition of -4.24%. `Cc1ccc(-n2c(C)cc(C(=O)CN3C(=O)C(=O)N(C4CCCC4)C3=O)c2C)cc1` gave an inhibition of -11%. For `CCCOc1cccc(C(=O)Nc2nnn(CCC)n2)c1`, the inhibition was 103% (active). Work on `COc1ccc(C(=O)CC2C(=O)N(C)C(=O)N(C)C2=O)cc1` yielded an inhibition of 13.8%. With `CC(C)(C)c1ccc(C(=O)NCCC(=O)NCc2ccco2)cc1` the inhibition was 6.3%. `CC1CC(=O)N(CC(=O)Nc2cccc(Cl)c2)c2ccccc2S1(=O)=O` (configuration not stated) gave an inhibition of -4.68%.

Source: PubChem BioAssay AID2315 (National Center for Advancing Translational Sciences (NCATS), 2010)
